# High-throughput results deposited in PubChem by several laboratories.
# UHRF1 MBD2 ctr – UHRF1 methylated DNA binding inhibitors, primary screen, counter-screen for MBD2 inhibitor project, biochemical, TR-FRET, human UHRF1, single concentration. UHRF1 binding to methylated oligo. E3 ubiquitin-protein ligase UHRF1 (Homo sapiens), Q96T88. inhibition, % at 4.4 µM. hit rate 0.75% among 370,000; in the data active means inhibition above about 21%;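 further: UHRF1 SRA domain binding a hemimethylated CpG hairpin DNA probe; 0% = median of test compound wells and 100% = reference inhibitor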
# UBC13 polyUb – UBC13 polyubiquitin chain formation inhibitors, primary screen, biochemical, TR-FRET, uHTS; Ubiquitin-conjugating enzyme E2 N (Homo sapiens), P61088; inhibition, % at 20 µM; hit rate 0.47% among 330,000; in the data active means inhibition above about 45%, passing the limit was not always enough
# Neddyl block – inhibitors of cullin neddylation, primary screen, biochemical, TR-FRET, uHTS, NAE and Ubc12 | NEDD8-conjugating enzyme Ubc12 (Homo sapiens) + NEDD8-activating enzyme E1 regulatory … | calls only at 25 µM | hit rate 0.58% among 360,000 | AID 651699, 2012; in the data active means inhibition above about 36%
# Target sequence (P61081 whole entry, looked up): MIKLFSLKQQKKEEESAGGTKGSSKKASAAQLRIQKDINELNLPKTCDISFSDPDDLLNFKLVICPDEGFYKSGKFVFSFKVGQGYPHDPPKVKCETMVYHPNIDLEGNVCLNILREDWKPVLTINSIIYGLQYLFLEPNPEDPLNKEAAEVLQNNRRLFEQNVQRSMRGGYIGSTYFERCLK
# Target sequence (Q13564 whole entry, looked up): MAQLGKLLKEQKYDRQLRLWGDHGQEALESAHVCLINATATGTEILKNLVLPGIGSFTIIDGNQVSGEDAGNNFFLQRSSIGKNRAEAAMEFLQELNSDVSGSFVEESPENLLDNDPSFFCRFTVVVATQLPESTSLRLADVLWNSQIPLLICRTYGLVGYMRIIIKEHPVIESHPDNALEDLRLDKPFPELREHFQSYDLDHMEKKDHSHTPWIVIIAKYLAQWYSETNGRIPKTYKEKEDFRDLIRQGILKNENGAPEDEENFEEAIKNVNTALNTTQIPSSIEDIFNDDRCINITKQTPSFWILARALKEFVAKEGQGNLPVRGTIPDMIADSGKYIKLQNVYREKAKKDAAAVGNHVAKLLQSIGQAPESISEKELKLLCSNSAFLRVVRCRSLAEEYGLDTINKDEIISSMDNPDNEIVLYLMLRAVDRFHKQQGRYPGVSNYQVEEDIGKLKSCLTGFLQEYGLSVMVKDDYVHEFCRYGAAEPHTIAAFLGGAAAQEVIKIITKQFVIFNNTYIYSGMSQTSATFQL
# MBD2 inh – inhibitors of MBD2 binding to methylated DNA, primary screen, biochemical, TR-FRET, DNA-binding domain, human. Methyl-CpG-binding domain protein 2 (Homo sapiens), Q9UBB5. MBD2 binding to methylated oligonucleotide. inhibition, % at 4.4 µM. hit rate 0.31% among 370,000; in the data active means inhibition above about 13%
# Neddyl conf – blockade of NEDD8 conjugation to cullin – biochemical, TR-FRET, single concentration, confirmation. TR-FRET cullin neddylation biochemical assay. hit rate 13% among 1,800. calls only at 25 µM. shares compounds with Neddyl block; in the data active means inhibition above about 40%;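 further: neddylation substrate is the cullin 1 ring ligase complex with SKP2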
# * = called active by the depositor; i = inactive; nt = no result shown; + = active, no number; ! = a repeat was not active. An excerpt weighted towards active compounds, which were near 1.8% of everything screened.
SMILES,UHRF1 MBD2 ctr,UBC13 polyUb,Neddyl block,MBD2 inh,Neddyl conf
CCc1c(C)nc2cc(-c3ccccc3)[nH]n2c1=O,1,12,nt,5,nt
COCC1CCCCN1Cc1cn(-c2ccccc2)nc1-c1ccc2c(c1)OCO2 (centres undefined),0,-8,+,-4,i
C[C@H](O)[C@@H]1C(=O)N2CCc3c([nH]c4ccccc34)[C@@H]2C[C@@H]1N(C)Cc1ccc(Cl)cc1,1,nt,+,1,i
C#CCOCCOCCOCCNc1nc(N2CCOCC2)nc(N2CCN(C(=O)[C@H]([C@@H](C)CC)n3cc(CCCN=C(N)N)nn3)CC2)n1,5,15,i,0,nt
N#Cc1cccnc1N1CCN(C(=O)c2ccco2)CC1,1,7,+,-2,i
COCCCNc1c2c(nc3ccccc13)CCC2,0,nt,i,0,nt
CSCCC(NC(=O)COc1ccccc1)C(=O)N1CCCCC1 (centres undefined),0,-6,i,3,nt
CC(=O)C(Cc1ccccc1)NC(=O)CN1c2cccc3cccc(c23)S1(=O)=O (centres undefined),-1,12,+,-2,i
Cn1c(C(=O)NCCCN2CCc3ccccc3C2)cc2c(=O)n(C)c3ccccc3c21,-2,56*,i,3,nt
COc1cccc(N(CC(=O)NCCSc2ccc(Cl)cc2)S(C)(=O)=O)c1,27*,4,i,10,nt
CCN(CC(=O)Nc1c(F)cccc1F)C(=O)c1ccc2ccccc2n1,4,-2,i,-1,nt
CCN(CC(=O)NCc1cccs1)C(=O)c1ccc(S(=O)(=O)N(CC)c2ccccc2)cc1,2,3,i,2,nt
O=C(CCl)N1N=C(c2ccco2)CC1c1cccs1 (centres undefined),nt,nt,i,nt,nt
Cc1cc(C)cc(NC(=O)Cn2nnc3ccccc3c2=O)c1,1,1,i,3,nt
CCCNC(C)(C)COC(=O)c1ccccc1,0,-9,i,5,nt
COCCCNC(=O)/C(C#N)=C/c1c(N2CCN(c3ccccc3)CC2)nc2ccccn2c1=O,-3,6,+,-3,+
COc1cccc(/C=C/C(=O)OCC(=O)N2CCN(S(=O)(=O)c3ccc(Cl)cc3)CC2)c1,1,4,+,-1,i
CCNC(=O)/C(C#N)=C/c1c(N2CCCCCC2)nc2ccccn2c1=O,3,-4,nt,-1,nt
CCCC(=O)N1CCN(c2nc(CC(C)C)c3c(c2C#N)CCC3)CC1,-2,16,+,-1,i
CCOC(=O)C1(C)CCN1C(=O)c1ccc(OC)cc1 (centres undefined),-2,nt,i,1,nt
Nc1ncnc2c1ncn2C1OC(COP(=O)(O)O)C(O)C1O (centres undefined),-2,-1,+,-2,+
N#C/C(=C\c1c(Cl)cccc1Cl)c1nc2ccccc2[nH]1,-7,2,+,-7,+
CN1CCOc2c1cnn(CCO)c2=O,0,nt,+,-1,i
Cc1ccc(-c2cc(C(=O)NCc3ccccn3)c3ccccc3n2)cc1,-2,11,+,-2,i
COc1cccc(-c2nc(C#N)c(N3CCN(C(=O)c4ccco4)CC3)o2)c1,0,16,+,0,i
SMILES,UHRF1 MBD2 ctr,UBC13 polyUb,Neddyl block,MBD2 inh,Neddyl conf
CNC(=O)c1ccccc1Sc1ccccc1CO,-2,3,i,2,nt
COc1ccc(OC)c(-c2cc(C(=O)N/N=C/c3cc(OC)c(OC)cc3OC)c3ccccc3n2)c1,0,3,nt,0,nt
Cn1cc(C(=O)C(=O)N2CCCC2)c2ccccc21,-3,17,i,-4,nt
Cn1c(SCc2nc(-c3cccs3)no2)nnc1C1CCCCC1,4,2,i,2,nt
CC(C)C(C(=O)NC1CCCC1)N(CC1CCCO1)C(=O)CNS(=O)(=O)c1ccc(F)cc1 (centres undefined),28*,-4,i,-3,nt
CCSc1nnc(-c2ccc(S(=O)(=O)N3CCOCC3)cc2)n1C,0,-6,+,2,i
